Laboratory results reported in PubChem BioAssay (Tox21).
Results filed as inconclusive are left out. Activity calls are given as the source filed them. Unless noted, calls come from the whole dose curve; as a rule, active = well fitted curve in the direction sought with a large enough effect in the repeat runs; inconclusive = weak or mixed curves; inactive = no such curve, though single readings can be large; an effect the other way counts as inactive or inconclusive.

What was measured:
[1] = qHTS assay to identify small molecule agonists of the estrogen related receptor (ERR) signaling pathway from Tox21 library (AID 1224849; calls by dose curve; note: nearly all actives have a fitted effect of over 15% in size); conditions: ERR reporter cell line, ONE-Glo luciferase, 18 h; at 92.4 µM (top of the series) unless noted
Summary of the method: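 ERR reporter cells (NTP line) pre-incubated 6 hours at 37 C, then exposed to compounds for 18 hours at 37 C. ONE-Glo luciferase luminescence was read after 30 minutes at room temperature.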

[2] = qHTS RealTime-Glo MT Cell Viability Assay in HepG2 cells - 24 hour (AID 1224867); note: nearly all actives have a fitted effect of over 50% in size; note: potency is the fitted concentration of half-maximal effect
Summary of the method: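 Compound treatment began 5 h after plating HepG2 cells (600/well) with NanoLuc luciferase and prosubstrate. Plates stayed at 37 C for 40 h; luminescence was captured at six time points, 0 h through 40 h.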

[3] = qHTS RealTime-Glo MT Cell Viability Assay in HEK293 cells - 32 hour (AID 1224868); note: nearly all actives have a fitted effect of over 50% in size; note: potency is the fitted concentration of half-maximal effect
Summary of the method: (§1)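 Quantitative high-throughput screen of the Tox21 10K library in HEK293: cells and RealTime-Glo reagents plated together, compound added at 5 h, luminescence monitored through 40 h at 37 C.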

[4] = A CellTox Green Cytotoxicity Assay to monitor cytotoxicity in HEK293 cells - 0 hour (AID 1224869); note: nearly all actives have a fitted effect of over 50% in size
Summary of the method: (§2)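 HEK293 cells, 600/well, were preincubated 5 hours and then exposed to compounds at 37 C for up to 40 hours. A cell-impermeant cyanine dye staining dead-cell DNA was read by fluorescence at 0, 8, 16, 24, 32 and 40 h time points.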

[5] = qHTS RealTime-Glo MT Cell Viability Assay in HepG2 cells - 40 hour (AID 1224870); note: nearly all actives have a fitted effect of over 50% in size; note: potency is the fitted concentration of half-maximal effect
Summary of the method: (§3)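 HepG2 cells (600/well) mixed with RealTime-Glo MT reagent, settled 5 h at 37 C/5% CO2 before compound addition. Nonlytic NanoLuc luminescence from viable-cell prosubstrate reduction read repeatedly during 40 h treatment at 37 C.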

[6] = A CellTox Green Cytotoxicity Assay to monitor cytotoxicity in HEK293 cells - 40 hour (AID 1224871); note: nearly all actives have a fitted effect of over 45% in size; note: potency is the fitted concentration of half-maximal effect
Summary of the method: as §2

[7] = qHTS RealTime-Glo MT Cell Viability Assay in HepG2 cells - 8 hour (AID 1224873); note: nearly all actives have a fitted effect of over 55% in size; note: potency is the fitted concentration of half-maximal effect
Summary of the method: as §3

[8] = qHTS RealTime-Glo MT Cell Viability Assay in HEK293 cells - 40 hour (AID 1224874); conditions: RealTime-Glo luminescence; max response: active compounds read low; note: nearly all actives have a fitted effect of over 50% in size; note: potency is the fitted concentration of half-maximal effect
Summary of the method: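 600 cells/well were plated with the nonlytic NanoLuc/prosubstrate reagent, pre-incubated 5 h, then given 23 nL of compound in DMSO. Incubation at 37 C for 40 h, with luminescence from viable-cell-reduced substrate read repeatedly from 0 h.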

[9] = A CellTox Green Cytotoxicity Assay to monitor cytotoxicity in HEK293 cells - 24 hour (AID 1224875); note: nearly all actives have a fitted effect of over 45% in size; note: potency is the fitted concentration of half-maximal effect
Summary of the method: as §2

[10] = qHTS RealTime-Glo MT Cell Viability Assay in HEK293 cells - 16 hour (AID 1224872); note: nearly all actives have a fitted effect of over 50% in size; note: potency is the fitted concentration of half-maximal effect
Summary of the method: as §1
% is set by controls: 0 for no effect and ±100 for the full control effect.

CCC1(C)C(=O)N(Cl)C(=O)N1Cl (centres undefined)
inactive: activity change, positive = activation [1] -3.41% | Potency [2] | Potency [3] | Potency [4] | Potency [5] | Potency [6] | Potency [7] | max response [8] 2.78% | Potency [9]

O=c1[nH]cccc1O
inactive: activity change, positive = activation [1] -37% | Potency [2] | Potency [3] | Potency [4] | Potency [5] | Potency [6] | Potency [10] | Potency [7] | max response [8] -23.7% | Potency [9]

Cc1ccc(S(=O)(=O)C(I)I)cc1
active: Potency [2] 11 µM | Potency [3] 12.3 µM | Potency [5] 12.3 µM | Potency [6] 19.5 µM | Potency [10] 15.5 µM | Potency [7] 12.3 µM | Potency [8] 8.71 µM | Potency [9] 34.7 µM
inactive: activity change, positive = activation [1] -77.2% | Potency [4]

C/C=C/C(=O)C1=C(C)C=CCC1(C)C
inactive: activity change, positive = activation [1] -1.28% | Potency [2] | Potency [3] | Potency [4] | Potency [5] | Potency [6] | Potency [10] | Potency [7] | max response [8] 1.31% | Potency [9]

C[C@H]1O[C@@H](O[C@H]2CC[C@@]3(C)[C@H](CC[C@@H]4[C@@H]3C[C@@H](O)[C@]3(C)[C@@H](C5=CC(=O)OC5)CC[C@]43O)C2)C[C@H](O)[C@@H]1O[C@H]1C[C@H](O)[C@H](O[C@H]2C[C@H](O)[C@H](O[C@@H]3O[C@H](CO)[C@@H](O)[C@H](O)[C@H]3O)[C@@H](C)O2)[C@@H](C)O1
inactive: activity change, positive = activation [1] -54.9% [at 42.5 µM] | Potency [2] | Potency [4] | Potency [5] | Potency [6] | Potency [7] | Potency [9]
active: Potency [3] 0.239 µM | Potency [8] 0.239 µM

Nc1ccc(F)c([N+](=O)[O-])c1
inactive: activity change, positive = activation [1] -30.4% | Potency [2] | Potency [3] | Potency [4] | Potency [5] | Potency [6] | Potency [10] | Potency [7] | max response [8] 4.61% | Potency [9]

Clc1cccc(Cl)n1
inactive: activity change, positive = activation [1] 0.024% | Potency [2] | Potency [3] | Potency [4] | Potency [5] | Potency [6] | Potency [7] | max response [8] 3.2% | Potency [9]

c1ccc2occc2c1
inactive: activity change, positive = activation [1] 3.98% | Potency [2] | Potency [3] | Potency [4] | Potency [5] | Potency [6] | Potency [10] | Potency [7] | max response [8] 2.38% | Potency [9]

Cc1cccc2c1ccc1ccccc12
inactive: activity change, positive = activation [1] -38.7% | Potency [2] | Potency [3] | Potency [4] | Potency [5] | Potency [6] | Potency [10] | Potency [7] | max response [8] -16.2% | Potency [9]

CC(C)(C)c1cc(CCC(=O)OCCSCCOC(=O)CCc2cc(C(C)(C)C)c(O)c(C(C)(C)C)c2)cc(C(C)(C)C)c1O
inactive: activity change, positive = activation [1] -3.83% [at 42.5 µM] | Potency [2] | Potency [3] | Potency [4] | Potency [6] | Potency [10] | max response [8] 2.76% | Potency [9]

CCCCCCCCc1ccc(Nc2ccc(CCCCCCCC)cc2)cc1
inactive: activity change, positive = activation [1] -4.1% [at 42.5 µM] | Potency [2] | Potency [3] | Potency [4] | Potency [5] | Potency [6] | Potency [10] | Potency [7] | max response [8] -0.6% | Potency [9]

COc1cccc(-c2ccc(/C=C\CN3CCCCCC3)cc2Cl)c1
inactive: activity change, positive = activation [1] -20.2% | Potency [4]
active: Potency [2] 43.4 µM | Potency [3] 43.4 µM | Potency [5] 43.4 µM | Potency [6] 43.4 µM | Potency [10] 43.4 µM | Potency [8] 43.4 µM | Potency [9] 48.7 µM

CCC(C)(C)c1ccc(CC(C)CN2C[C@@H](C)O[C@@H](C)C2)cc1 (some centres undefined)
inactive: activity change, positive = activation [1] -22.5% [at 42.5 µM] | Potency [2] | Potency [3] | Potency [4] | Potency [5] | Potency [10] | Potency [7] | max response [8] -25.5%
active: Potency [6] 23.9 µM | Potency [9] 23.9 µM

CCCCCCCCCCCCCCCCC(C(=O)O)C(O)(CC(=O)O)C(=O)O (centres undefined)
inactive: activity change, positive = activation [1] -3.01% [at 42.5 µM] | Potency [2] | Potency [3] | Potency [4] | Potency [5] | Potency [6] | Potency [7] | max response [8] -0.507% | Potency [9]

COC(=O)c1ccc([N+](=O)[O-])cc1
inactive: activity change, positive = activation [1] 1.35% | Potency [2] | Potency [3] | Potency [4] | Potency [5] | Potency [6] | Potency [7] | max response [8] -4.75% | Potency [9]

C=Cc1ccncc1
inactive: activity change, positive = activation [1] 4.99% | Potency [2] | Potency [3] | Potency [4] | Potency [5] | Potency [6] | Potency [10] | Potency [7] | max response [8] -1.15% | Potency [9]

COc1cc(OC)nc(NC(=O)NS(=O)(=O)Nc2ccccc2C(=O)N(C)C)n1
inactive: activity change, positive = activation [1] -7.75% | Potency [2] | Potency [3] | Potency [4] | Potency [5] | Potency [6] | Potency [7] | max response [8] 6.33% | Potency [9]

CCc1c(C)cc(N)c(CC)c1N
inactive: activity change, positive = activation [1] -1.89% | Potency [3] | Potency [4] | Potency [5] | Potency [6] | Potency [10] | Potency [7] | max response [8] 1.8% | Potency [9]

SC1CCCCC1
inactive: activity change, positive = activation [1] 7.84% | Potency [3] | Potency [4] | Potency [5] | Potency [6] | Potency [10] | Potency [7] | max response [8] 6.15% | Potency [9]
